Source: PubChem BioAssay
In the library only some 19% were active in any assay of this set; here they are far more common.
AMA1-RON2 inh = disrupts binding of P. falciparum AMA1 to RON2; AlphaScreen AMA1-biotinylated RON2 peptide binding; 0.2% of 360,000 active; Potency, µM (titrated, usually from 58.2 µM), actives largely listed as inhibitors; AID 720542; note: nearly all actives have a fitted effect of over 45% in size
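AMA1 (3D7) with his tag at 25 nM final met compounds first, then biotinylated RON2 peptide at 25 nM; detection used donor plus acceptor beads, 10 µg/mL apiece, read by AlphaScreen after 30 min at room temperature.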
SARS PLpro yeast-1 = blocks SARS-CoV papain-like protease in a yeast assay | AID 485353 | 0.19% of 330,000 active | S. cerevisiae expressing SARS-CoV PLpro, growth rescue | Potency, µM (series often up to 32.9 µM), hits mostly activators; calls by dose curve; note: nearly all actives have a fitted effect of over 55% in size
CHX counter = counter-screen hit for Shiga toxin inhibitors, cycloheximide. 12% of 300,000 active. max response, %. cell reporter, cycloheximide protein synthesis inhibition counterscreen; in the data active = max response mostly above about 13%, no sharp cut-off; inactive = mostly below about 14%; note: read at 38.3 µM for the half of the compounds with a filed dose
Shiga toxin inh = inhibitors of Shiga toxin in Vero cells; Vero cells, Shiga toxin protein synthesis inhibition reporter; inhibition, % at 38.7 µM; AID 2315; 9.2% of 290,000 active; in the data active = inhibition mostly above about 28%, no sharp cut-off; inactive = mostly below about 43%
Pf growth 96h = inhibits malaria parasite growth, 96 h | P. falciparum luciferase reporter growth, 96 h | Potency, µM (series often up to 28.7 µM), usual class: inhibitors | 6.9% of 320,000 active | AID 504834
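Two-generation exposure (96 h) targets delayed-death phenotype. Reporter parasites carrying integrated firefly luciferase, in red cells at 2% hematocrit and 0.05% parasitemia final, kept at 37 C, 5% CO2; luminescence loss indicates inhibition.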
Pf growth 48h = inhibits P. falciparum growth in the first generation, 48 h | 5.9% of 310,000 active | Potency, µM (highest dose often 28.7 µM), actives largely listed as inhibitors | P. falciparum luciferase growth in erythrocytes, 48 h
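Read-out is firefly luciferase luminescence from an integrated reporter in P. falciparum, so falling signal marks reduced parasite growth. Infected erythrocytes were at 2% hematocrit and 0.1% parasitemia (final) in Albumax-supplemented RPMI 1640.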
SARS PLpro yeast-2 = Rescues yeast growth by inhibiting SARS-CoV PLpro; shares compounds with SARS PLpro yeast-1; yeast expressing SARS-CoV PLpro, growth phenotype rescue; calls only; 19% of 1,000 active; call rule not given here
A number is an active result; [ ] = dose if it differs, or a comment. Unless noted, calls come from the whole dose curve; as a rule, active = well fitted curve in the direction sought with a large enough effect; inconclusive = small, poorly fitted or top-dose-only effect, or another doubt; inactive = no such curve, though single readings can be large; an effect the other way counts as inactive or inconclusive.

`CC(C)(C)c1nnc(N/N=C/c2ccccc2O)n(N)c1=O` gave AMA1-RON2 inh inactive, SARS PLpro yeast-1 3.16µM, CHX counter inactive, Shiga toxin inh inactive, Pf growth 96h inconclusive, Pf growth 48h 3.29µM and SARS PLpro yeast-2 inactive.
For CC(=NCc1cccnc1)c1c(O)n(-c2ccccc2C)c(=O)[nH]c1=O the results were AMA1-RON2 inh inactive, SARS PLpro yeast-1 3.55µM, CHX counter inactive, Shiga toxin inh inactive, Pf growth 96h inactive and SARS PLpro yeast-2 inactive.
Screening COc1ccc(C(=O)CSc2nc(=O)n3ccc(C)cc3n2)cc1 returned AMA1-RON2 inh inactive.
Cc1ccc(C2CC2C(=O)NNC(=S)Nc2cccc(C)c2)cc1 (stereo not drawn) was read as AMA1-RON2 inh inactive, SARS PLpro yeast-1 10µM, CHX counter inactive, Shiga toxin inh inactive, Pf growth 96h inconclusive, Pf growth 48h inactive and SARS PLpro yeast-2 inactive.
For Cc1ccc(CN(C)C(=O)C2CCC(=O)N(CCc3ccccc3)C2)o1 (stereo not drawn) the results were AMA1-RON2 inh inactive, SARS PLpro yeast-1 inconclusive, CHX counter 20, Shiga toxin inh 31, Pf growth 96h inconclusive, Pf growth 48h inactive and SARS PLpro yeast-2 inactive.
For Cc1cccc(NC(=S)NNC(=O)COc2ccc(Cl)cc2Cl)c1 the results were AMA1-RON2 inh inactive[11.6 µM], SARS PLpro yeast-1 10µM, CHX counter inactive, Shiga toxin inh inactive, Pf growth 96h inactive, Pf growth 48h inactive and SARS PLpro yeast-2 active.
O=C(CSc1nc(-c2ccco2)cc(C(F)(F)F)n1)Nc1ccccc1C(F)(F)F was read as AMA1-RON2 inh inactive, SARS PLpro yeast-1 inconclusive, CHX counter inactive, Shiga toxin inh inactive, Pf growth 96h 7.38µM, Pf growth 48h inactive and SARS PLpro yeast-2 inactive.
Cc1ccc(N(CC(=O)NC(C)C)C(=O)CCC(=O)Nc2nccs2)cc1 was read as AMA1-RON2 inh inactive, SARS PLpro yeast-1 inactive, CHX counter inactive, Shiga toxin inh inactive, Pf growth 96h inactive and Pf growth 48h inactive.
Screening CCOC(=O)c1ccc2ncc(C(=O)OCC)c(NCCCN3CCOCC3)c2c1 returned AMA1-RON2 inh inactive, SARS PLpro yeast-1 inactive, CHX counter inactive, Shiga toxin inh inactive, Pf growth 96h inconclusive and Pf growth 48h inconclusive.
For Cc1cn([C@H]2C[C@H](O)[C@@H](CCC(=O)NCCc3cccs3)O2)c(=O)[nH]c1=O the results were AMA1-RON2 inh inactive.
OCCNc1nc(SCc2ccccc2)nc2sc3c(c12)CCC3 was read as AMA1-RON2 inh inactive, SARS PLpro yeast-1 inactive, CHX counter inactive, Shiga toxin inh inactive, Pf growth 96h inconclusive and Pf growth 48h inconclusive.
`Cn1cc(C=O)c2cc(F)ccc21` gave AMA1-RON2 inh inactive, SARS PLpro yeast-1 inactive, CHX counter inactive, Shiga toxin inh inactive, Pf growth 96h inactive and Pf growth 48h inactive.
`Cc1cccc(OCC(=O)Nc2ccc(S(=O)(=O)N3CCN(C)CC3)cc2)c1` gave AMA1-RON2 inh inactive, SARS PLpro yeast-1 3.55µM, CHX counter inactive, Shiga toxin inh inactive, Pf growth 96h inconclusive, Pf growth 48h inconclusive and SARS PLpro yeast-2 inactive.
Screening CCN(CC)c1ccc(/C=N/NC(=O)CCC(=O)NCc2ccccc2)c(O)c1 returned AMA1-RON2 inh inactive, SARS PLpro yeast-1 4µM, CHX counter inactive, Shiga toxin inh inactive, Pf growth 96h inconclusive, Pf growth 48h 13µM and SARS PLpro yeast-2 inactive.
For C=CCNc1nc(N)c([N+](=O)[O-])c(Nc2cccc(Cl)c2)n1 the results were AMA1-RON2 inh inactive, SARS PLpro yeast-1 inactive, CHX counter inactive, Shiga toxin inh inactive, Pf growth 96h inactive and Pf growth 48h inconclusive.
`CC(C)(C)n1ncc(Oc2ccccc2[N+](=O)[O-])c(Cl)c1=O` gave AMA1-RON2 inh inactive, SARS PLpro yeast-1 inconclusive, CHX counter inactive, Shiga toxin inh inactive, Pf growth 96h inactive, Pf growth 48h inactive and SARS PLpro yeast-2 inactive.
`COc1ccc(N(CC(=O)N2CCc3ccccc32)S(=O)(=O)c2c(C)n[nH]c2C)cc1` gave AMA1-RON2 inh inactive, SARS PLpro yeast-1 inactive, CHX counter inactive, Shiga toxin inh inactive, Pf growth 96h inactive and Pf growth 48h inconclusive.
For Cc1ccc2c(c1)c1c(n2CC(O)CN2CCOCC2)CCCC1 (stereo not drawn) the results were SARS PLpro yeast-1 inactive, CHX counter inactive, Pf growth 96h inconclusive and Pf growth 48h inactive.
Screening COc1ccc(C2(C)CC(C)(C)Nc3ccccc32)cc1 (stereo not drawn) returned AMA1-RON2 inh inactive, SARS PLpro yeast-1 inactive, CHX counter inactive, Pf growth 96h inactive and Pf growth 48h inconclusive.
`COc1ccc(NC(=O)COc2ccccc2C(N)=O)cc1S(=O)(=O)N1CCCCC1` gave AMA1-RON2 inh inactive.
Cc1cc(Cl)c2oc(C(=O)N3CCOCC3)c(C)c2c1 was read as AMA1-RON2 inh inactive.
Screening CCOC(=O)C1=C(C)N(CCCC(=O)NCc2ccc3c(c2)OCO3)C(=O)NC1c1ccc(Br)cc1 (stereo not drawn) returned AMA1-RON2 inh inactive, SARS PLpro yeast-1 inactive, CHX counter inactive, Shiga toxin inh inactive, Pf growth 96h inconclusive and Pf growth 48h inactive.
Screening Cc1ccc(-c2cc(C(=O)NCc3cnn(C)c3C)c3cc(Br)ccc3n2)cc1 returned AMA1-RON2 inh inactive, SARS PLpro yeast-1 inconclusive, CHX counter inactive, Shiga toxin inh inactive, Pf growth 96h inconclusive, Pf growth 48h inactive and SARS PLpro yeast-2 inactive.
`O=C(NCCC1CCCC1)C1CCC(=O)N(CCCN2CCCC2=O)C1` (stereo not drawn) gave AMA1-RON2 inh inactive, SARS PLpro yeast-1 inactive, CHX counter inactive, Shiga toxin inh inactive, Pf growth 96h inconclusive and Pf growth 48h inactive.
Screening O=C(CCl)Nc1cccc2ncccc12 returned AMA1-RON2 inh inactive, SARS PLpro yeast-1 11.2µM, CHX counter inactive, Shiga toxin inh inactive, Pf growth 96h inactive, Pf growth 48h 2.33µM and SARS PLpro yeast-2 active.
Screening Cc1ccc(S(=O)(=O)N2CCC(C(=O)OC(C)C(=O)NC3CCCCC3C)CC2)cc1C (stereo not drawn) returned AMA1-RON2 inh inactive, SARS PLpro yeast-1 inconclusive, Pf growth 96h inconclusive, Pf growth 48h inconclusive and SARS PLpro yeast-2 inconclusive.
For Cc1ccc(Cn2c(=N)c(S(=O)(=O)c3ccc(Br)cc3)cc3c(=O)n4ccccc4nc32)cc1 the results were AMA1-RON2 inh inactive, SARS PLpro yeast-1 inactive, CHX counter inactive, Shiga toxin inh inactive, Pf growth 96h inactive and Pf growth 48h inactive.
C=CCOc1ccc(Br)cc1CNC(C)(C)C was read as AMA1-RON2 inh inactive, SARS PLpro yeast-1 inactive, CHX counter inactive, Shiga toxin inh inactive, Pf growth 96h inactive and Pf growth 48h inactive.
For Cc1ccc(NC(=O)CN(C)S(=O)(=O)c2cccs2)cc1C the results were AMA1-RON2 inh inactive, SARS PLpro yeast-1 inconclusive, CHX counter 35, Shiga toxin inh 90, Pf growth 48h inactive and SARS PLpro yeast-2 inactive.
